TGFb inhibitor = qHTS for Inhibitors of TGF-b. HepG2 CAGA-GFP TGF-b/SMAD3 reporter, GFP fluorescence, 18 h; TGF-beta stimulated, 500 pg/mL final. Potency, µM (doses to about 46.1 µM), most hits filed as inhibitors. actives 1.2% (n = 410,000); also: nearly all actives have a fitted effect of over 65% in size
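HEPG2 CAGA-GFP reporter cells (1000/well, DMEM with 1% FBS) received compounds, then recombinant TGF-beta at 500 pg/mL final for 18 hours at 37 degrees C. Per-cell GFP summed per well was normalised to unstimulated and stimulated DMSO controls before curve fitting.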
DT40 TDP1 CPT = qHTS for Inhibitors of human tyrosyl-DNA phosphodiesterase 1 (TDP1): qHTS in cells in presence of CPT | chicken DT40 Tdp1-/-;hTDP1 cells + 20 nM CPT, ATP luminescence, 48 h | actives 12% (n = 420,000) | Potency, µM (series often up to 46.2 µM), usual class: inhibitors; also: nearly all actives have a fitted effect of over 55% in size
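Cell growth measured by CellTiter-Glo luminescence after a minimum 48 h, 37 C compound exposure with 20 nM CPT in Tdp1-knockout DT40 cells stably expressing hTDP1, seeded 400/well; qHTS titration format.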
HT1080NT lethal = qHTS for induction of synthetic lethality in tumor cells producing 2HG: qHTS for the HT-1080-NT fibrosarcoma cell line; HT-1080-NT fibrosarcoma viability, CellTiter-Glo ATP luminescence, 48 h; Potency, µM (top dose mostly 46.1 µM), most hits filed as cytotoxic; actives 1.6% (n = 360,000); AID 686970, 2013;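 also: NT is the 2HG producing partner of a matched IDH1 knockdown line; nearly all actives have a fitted effect of over 55% in size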
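HT-1080-NT; 750 cells/well; 5% FBS RPMI; 48 h compound, 37 degrees C; CellTiter-Glo luminescence; curve fitting and curve-class assignment.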
DT40 TDP1 no CPT = qHTS for Inhibitors of human tyrosyl-DNA phosphodiesterase 1 (TDP1): qHTS in cells in absence of CPT | DT40 Tdp1-/- hTDP1 cells, no CPT, ATP luminescence, 48 h | Potency, µM (series often up to 46.2 µM), most hits filed as inhibitors | actives 15% (n = 420,000); also: nearly all actives have a fitted effect of over 55% in size
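Chicken DT40 Tdp1-/- cells stably complemented with human TDP1 were seeded at 400 cells/well with DMSO in place of 20 nM camptothecin. After compound pinning, cells grew at least 48 hr at 37 °C; viability read by CellTiter-Glo luminescence.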
HT1080 IDH1KD tx = qHTS for induction of synthetic lethality in tumor cells producing 2HG: qHTS for the HT-1080-IDH1KD cell line; actives 2% (n = 360,000); HT-1080 IDH1 knockdown viability, ATP luminescence, 48 h; Potency, µM (highest dose often 46.1 µM), usual class: cytotoxic
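Viability of IDH1-knockdown HT-1080 fibrosarcoma cells was assessed by CellTiter-Glo after 48 h at 37 °C with titrated compound; concentration-effect curves were classified by fit quality and response size.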
HepG2 tox = qHTS for Inhibitors of TGF-b: Cytotox Counterscreen. HepG2 CAGA-GFP viability, ATP luminescence, 18 h. Potency, µM (titrated, usually from 46.1 µM), actives largely listed as cytotoxic. actives 0.76% (n = 410,000)
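HepG2 CAGA-GFP cells (1000/well, DMEM with 1% FBS) received compound, then TGF-beta at 500 pg/mL final, and were incubated 18 hours at 37 degrees C. Viability was read by CellTiter-Glo luminescence. Media-only wells were set as complete cell-killing and DMSO as no toxicity.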
Of the large screens only hits and unclear results are named; the others gave an inactive call. Hits are enriched below; roughly 17% of the tested compounds scored in any of these assays. Calls follow the shape of the dose curve; as a rule, active = well fitted curve in the direction sought with a large enough effect; inconclusive = small, poorly fitted or top-dose-only effect, or another doubt; inactive = no such curve, though single readings can be large; an effect the other way counts as inactive or inconclusive.

COc1cc(CNC2CCCCCCC2)cc(Cl)c1OC	DT40 TDP1 CPT inconclusive, DT40 TDP1 no CPT inconclusive, HT1080 IDH1KD tx inconclusive
O=C(Nc1cccc(S(=O)(=O)NC2=NCCC2)c1)C1CCC1	none
CC(C)c1ccccc1NC(=S)NCc1ccccc1F	DT40 TDP1 CPT inconclusive, DT40 TDP1 no CPT inconclusive
C[C@@H](NC(=O)c1nc[nH]c1C(=O)NCc1ccccc1)c1ccccc1	DT40 TDP1 CPT inconclusive, DT40 TDP1 no CPT inconclusive
CCOCCCN1C(=O)CN(C2CCCCC2)C(=O)C1c1ccc(OC)c(OC)c1 (configuration not stated)	none
COc1ccc(-c2cnc3c(NC(C)=O)cc(-c4ccc(C(=O)NC5CC5)cc4)cn23)cc1OC	DT40 TDP1 CPT 23µM, DT40 TDP1 no CPT 23µM
CCOc1ccc(C2=Nc3ccc(Br)cc3C(c3ccc(N4CCOCC4)cc3)=NN2)cc1	DT40 TDP1 CPT inconclusive, DT40 TDP1 no CPT 15µM
CC(=O)c1c(C)[nH]c(C(=O)COC(=O)CCCOc2ccccc2)c1C	none
CC(C)NC(=O)Nc1ccc2c(c1)C(=O)N([C@@H](C)CO)C[C@H](C)[C@H](CN(C)S(=O)(=O)c1ccccc1)OCCCC[C@H](C)O2	DT40 TDP1 CPT 18µM, DT40 TDP1 no CPT 12µM
COc1ccc(S(=O)(=O)NCCc2sc(-c3cccc(F)c3)nc2C)cc1	TGFb inhibitor inconclusive, DT40 TDP1 CPT 16µM, DT40 TDP1 no CPT 21µM (no result: HT1080NT lethal, HT1080 IDH1KD tx)
CN(C)c1ccc(CC(=O)N2CCCCC2c2cc(C(=O)Nc3ccccc3)no2)cc1 (configuration not stated)	DT40 TDP1 CPT 21µM, DT40 TDP1 no CPT 26µM
CCOc1ccc(CCNC(=O)c2ccc3c(Cl)c4c(nc3c2)CCCC4)cc1	TGFb inhibitor inconclusive, DT40 TDP1 CPT inconclusive, DT40 TDP1 no CPT 23µM (no result: HT1080NT lethal, HT1080 IDH1KD tx)
CN(C)S(=O)(=O)c1cccc(N=c2scc(-c3ccc4c(c3)NC(=O)CO4)n2CC2CCCO2)c1 (configuration not stated)	DT40 TDP1 CPT 6.51µM, HT1080NT lethal inconclusive, DT40 TDP1 no CPT 7.31µM, HT1080 IDH1KD tx inconclusive
CCC1CN(C(=O)C2CCN(S(=O)(=O)c3c(C)noc3/C=C/c3ccccc3F)CC2)c2cc(Cl)ccc2O1 (configuration not stated)	none (no result: HT1080NT lethal, HT1080 IDH1KD tx)
CC(=O)C1=C(O)C(=O)N(Cc2ccccc2)C1c1cccs1 (configuration not stated)	none
Cc1nc(Nc2ccc(Cl)cc2)c2nnn(Cc3ccccc3)c2n1	DT40 TDP1 CPT inconclusive, DT40 TDP1 no CPT inconclusive
Cc1ccc(NC(=O)c2nc[nH]c2C(=O)N[C@@H](C)c2ccccc2)cc1	TGFb inhibitor inconclusive, DT40 TDP1 CPT inconclusive, DT40 TDP1 no CPT inconclusive
CC(=O)OC[C@@H]1CN(Cc2ccccc2)C[C@H](n2cnc3c(N4CCN(c5ccccc5)CC4)ncnc32)O1	DT40 TDP1 CPT 16.4µM, DT40 TDP1 no CPT 18.4µM
O=C(c1ccc(S(=O)(=O)NCc2ccco2)cc1)N1CCN(Cc2ccc3c(c2)OCO3)CC1	TGFb inhibitor inconclusive, DT40 TDP1 CPT inconclusive, DT40 TDP1 no CPT 16µM
Cc1[nH]nc(-c2cccnc2)c1N=NN(C)C	TGFb inhibitor inconclusive, DT40 TDP1 CPT 0.82µM, HT1080NT lethal 21µM, DT40 TDP1 no CPT 1.5µM, HT1080 IDH1KD tx 21µM, HepG2 tox 14µM
Cc1ccc(C(=O)NCC(c2cccs2)S(=O)(=O)c2cccs2)cc1C (configuration not stated)	TGFb inhibitor inconclusive, DT40 TDP1 CPT 11.6µM, DT40 TDP1 no CPT 20.6µM (no result: HT1080NT lethal, HT1080 IDH1KD tx)
CCCCN(CCCC)S(=O)(=O)c1c(C)[nH]c(=O)[nH]c1=O	none
Cc1ccc(Cn2c(C3CCCN3c3nc(C)cs3)nc3cc(C(F)(F)F)ccc32)cc1 (configuration not stated)	TGFb inhibitor inconclusive, DT40 TDP1 CPT inconclusive, DT40 TDP1 no CPT 21µM
COc1ccc(C(=O)OCC(=O)N(Cc2ccccc2)Cc2ccccc2)c(O)c1	DT40 TDP1 CPT inconclusive, DT40 TDP1 no CPT 18.4µM
Cn1c(=O)c2c(-c3ccccc3)n(-c3cc(Cl)c([N+](=O)[O-])cc3O)cc2n(C)c1=O	TGFb inhibitor inconclusive, DT40 TDP1 CPT inconclusive
CC(=O)NC(c1ccccc1)c1nc(-c2cccc(C(F)(F)F)c2)cs1 (configuration not stated)	DT40 TDP1 CPT inconclusive, DT40 TDP1 no CPT inconclusive
O=C(CCCCCNC(=O)c1ccccc1Br)N=Nc1c(O)[nH]c2ccccc12	DT40 TDP1 CPT 21µM, DT40 TDP1 no CPT inconclusive
C=CCc1cccc(Cl)c1OCCCNC1CCCC1	DT40 TDP1 CPT 23µM, DT40 TDP1 no CPT 18µM
CCCOc1c(Br)cc(C(=O)OCc2cc(=O)n3ccsc3n2)cc1OC	DT40 TDP1 CPT 5.8µM, DT40 TDP1 no CPT 10µM
